Measured values from PubChem BioAssay AID504766 (The Scripps Research Institute Molecular Screening Center, 2011).
Among all 340,000 compounds or so, about 3,400 (1%) were called active. This is one part of a sample in which actives are shown more often than they occur. A number with no mark means an inactive call.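 The calls were made as follows: active = inhibition above the mean over all tested compounds plus 3 SD (cut at about 4.2% in these data); inactive = the rest.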

What follows are compounds tested against Nuclear receptor subfamily 0 group B member 1 (Homo sapiens) (UniProt P51843) (assay: relief of DAX1 transcriptional repression – cell-based, HEK293, Gal4-DAX1, luciferase luminescence, primary screen (AID 504766;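 also: 0% = DAX1-transfected cells with DMSO and 100% = empty-vector control cells with DMSO; inhibition shows as a rise in luminescence from relieved DAX1 repression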)). Details: HEK293 Gal4-DAX1 luciferase reporter, at 6.75 µM, active compounds read high.
Nuclear receptor subfamily 0 group B member 1 (Homo sapiens), sequence (P51843 207-470 limits assumed): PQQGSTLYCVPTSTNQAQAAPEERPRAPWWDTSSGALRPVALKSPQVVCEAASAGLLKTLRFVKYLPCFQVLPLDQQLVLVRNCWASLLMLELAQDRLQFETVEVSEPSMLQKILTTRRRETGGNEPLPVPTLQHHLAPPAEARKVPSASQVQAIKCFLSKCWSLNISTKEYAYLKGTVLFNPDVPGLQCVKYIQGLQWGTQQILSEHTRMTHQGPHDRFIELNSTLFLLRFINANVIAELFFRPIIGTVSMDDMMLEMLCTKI

Row | SMILES | inhibition
1 | Cc1ccc(S(=O)(=O)N2CCC(C(=O)N3CCCCCCC3)CC2)cc1 | -0.36%
2 | C[C@H](CO)N1C[C@H](C)[C@@H](CN(C)S(=O)(=O)c2ccc(Oc3ccccc3)cc2)OCc2cn(nn2)CCCC1=O | 0.27%
3 | Cc1snc(SCc2c(F)cccc2Cl)c1C#N | -1.64%
4 | CCC(C)(C)NC(=O)C(c1ccc(O)cc1)N(C(=O)Cn1nnc2ccccc21)c1ccc(NC(C)=O)cc1 (configuration not stated) | 0.14%
5 | O=C(Nc1cccc([N+](=O)[O-])c1)c1ccc2c(c1)OCO2 | 0.29%
6 | COc1ccc(OC)c(-n2c(-c3ccn[nH]3)n[nH]c2=S)c1 | 4.83% (active)
7 | CCn1c(SCC(=O)Nc2ccc3c(c2)OCCO3)nnc1C(C)C | 2.27%
8 | CC(=O)OCC(COC(C)=O)OC(C)=O | -0.24%
9 | CCN1C(=O)[C@H]2[C@@H](c3ccccc3)N[C@]3(CCCN(Cc4ccc(C)cc4)C3=O)[C@H]2C1=O | 0.28%
10 | CCOC(=O)c1ccc(NC(=S)Nc2cc(C)cc(C)n2)cc1 | 1.42%
11 | Cn1c(=O)n(C)c2cc(C(=O)Nc3ccc4c(c3)OCO4)ccc21 | 13.2% (active)
12 | N#Cc1ccc(OCC(=O)Nc2nc(-c3ccccn3)cs2)cc1 | -0.76%
13 | C(=N\Nc1ccc2ccccc2n1)/c1ccc2c(c1)OCO2 | -2.05%
14 | O[C@H]1CN(Cc2cccs2)[C@@H](c2ccc(Cl)cc2)C[C@@H]1n1cc(C2CC2)nn1 | 0.8%
15 | COc1ccc(N(C(=O)CNC(=O)c2ccco2)C(C(=O)NCC2CCCO2)c2ccccc2)cc1Cl (configuration not stated) | 0.19%
16 | Cc1cccc(NC(=O)C(C)SCc2ccccc2)c1 (configuration not stated) | -1.2%
17 | C[C@H]1NS(=O)(=O)c2cc(Cl)ccc2O[C@@H]1c1ccccc1 | -0.34%
18 | Cc1ccc(S(=O)(=O)NN=C2CC(C)(C)CC(=O)C2(C)C)cc1 | 1.47%
19 | CCCCN1C(=O)C(CC(=O)NCc2cccs2)CC(C(=O)N2CCOCC2)=C1C (configuration not stated) | 1.03%
20 | O=C(CCC(=O)c1cccs1)Nc1nc2ccccc2s1 | 0.63%
21 | O[C@@H]1C[C@H](c2ccccc2)N(Cc2cccs2)C[C@H]1n1cc(C2CC2)nn1 | 1.9%
22 | CC(CCc1ccccc1)NC(=O)c1ccc(Br)o1 (configuration not stated) | -0.46%
23 | CC1(C)NC(=O)N(CC(=O)Nc2ccc(-c3ccccc3)cc2)C1=O | 1.36%

Row | SMILES | inhibition
24 | Cc1ccc(C(=O)O/N=C(\N)c2ccccn2)cc1Cl | -3.11%
25 | CCCCCCN1C[C@H](O)[C@@H](n2cc(C3CC3)nn2)C[C@@H]1c1ccc(Cl)cc1 | -0.34%
26 | COc1ccc(CN2C(=O)C(CC(=O)NC3CCCCC3)CC(C(=O)N3CCOCC3)=C2C)cc1 (configuration not stated) | 0.35%
27 | COc1cc2c(cc1OC)C(=O)NCC(C)(C)O2 | 4.35% (active)
28 | CCCn1c(N)c(C(=O)CSc2nnc(Cc3cccs3)n2C2CC2)c(=O)[nH]c1=O | 0.35%
29 | CC(=O)C1C(c2ccc(Cl)cc2)c2c(n[nH]c2C)CC1(C)O (configuration not stated) | 5.48% (active)
30 | CC1CCN(C(=O)CSc2nnc(-c3ccco3)n2N)CC1 | 1.88%
31 | Cc1ccc(S(=O)(=O)N2CCCCC2)cc1NC(=O)CCNC(=O)c1ccccc1Cl | 0.48%
32 | COc1ccc(OCc2cc(C(=O)NCC3(C)COC3)no2)c(Cl)c1 | 0.65%
33 | CC(C)CC1C(=O)N(Cc2cn(CC3CCCCC3)nn2)CCS(=O)(=O)N1Cc1ccc(-c2ccc(Cl)cc2)cc1 (configuration not stated) | 0.42%
34 | CCC(=O)NC(=Nc1nc2ccccc2s1)NC(=O)CC | 6.2% (active)
35 | Nc1ccc(C(=O)Nc2ccccc2N)cc1 | 22.7% (active)
36 | O=S(=O)(c1ccccc1)N1CCc2ccccc21 | 5.18% (active)
37 | O=C1c2ccccc2C(=O)c2c1cccc2N1CCN(CCO)CC1 | 0%
38 | C[C@H]1CN([C@@H](C)CO)C(=O)CCCn2cc(nn2)CO[C@@H]1CN(C)S(=O)(=O)c1cccs1 | -0.09%
39 | CCn1c(CSCc2c(Cl)cccc2Cl)n[nH]c1=S | -0.93%
40 | CCCCN1C[C@H](c2ccc(Br)cc2)[C@@H](CC(=O)Nc2ccc(Br)cc2)C1=O | -0.08%
41 | Nc1cccc(OCCCCCOc2cccc(N)c2)c1 | -0.21%
42 | COc1ccc(Cn2c(=O)oc3ccccc32)cc1 | 0.51%
43 | Cc1ccc(S(=O)(=O)Nc2nc3ccccc3s2)cc1[N+](=O)[O-] | 5.09% (active)
44 | O=C(NN=Cc1ccc([N+](=O)[O-])cc1)C1CC1 | 0.79%
45 | c1cnn(-c2cc(N3CCOCC3)ncn2)c1 | 0.28%
46 | COc1ccc(-c2ccc3[nH]c4c(c3c2)CCN2C[C@H]3[C@H](C)ON(C)[C@H]3C[C@@H]42)cc1 | -1.11%

Row | SMILES | inhibition
47 | Nc1nnc(SCC(=O)Nc2ccc3nc(SCC(=O)Nc4ccccc4)sc3c2)s1 | -3.13%
48 | Cc1ccc(NC(=O)CN(C)CC(=O)Nc2cccc(F)c2)cc1[N+](=O)[O-] | -3.16%
49 | CCN(CC)N=Nc1cccc(NC(C)=O)c1 | 8.01% (active)
50 | CC(=O)Nc1ccc(SCC(=O)NC(=O)c2ccc(Cl)cc2)cc1 | 0.53%
51 | CC(C#N)(NC(=O)CN1CCN(S(=O)(=O)c2cc(C(F)(F)F)ccc2Cl)CC1)C1CC1 (configuration not stated) | 4.49% (active)
52 | C[C@H]1CN([C@@H](C)CO)C(=O)CCCn2cc(nn2)CO[C@@H]1CN(C)S(=O)(=O)c1ccccc1C#N | 0.36%
53 | Clc1ccc(Nc2ccc3ccccc3n2)cc1 | 5.5% (active)
54 | CN(C)C(CNC(=O)c1ccc(OCc2cn3ccccc3n2)cc1)c1ccco1 (configuration not stated) | 0.93%
55 | Cc1ccc(-c2ccc(CN3C(C(C)C)C(=O)N(Cc4cn(CCC5OCCO5)nn4)CCS3(=O)=O)cc2)cc1 (configuration not stated) | -1.47%
56 | Cc1occc1-c1nnc(SCC(=O)NC2CCCCC2)o1 | 0.12%
57 | CCOC(=O)c1c(C)[nH]c(C)c1C(=O)COC(=O)/C=C/c1cccc([N+](=O)[O-])c1 | 0.45%
58 | O=C(Nc1cccn(Cc2ccccc2Cl)c1=O)NC1CCCCC1 | -1.6%
59 | NC(=O)C1(Nc2ccc(-c3ccccc3)cc2)CCCC1 | 0.6%
60 | COc1cc(C)c(CN2CCN(C(=O)CCC(=O)c3ccc(C)s3)CC2)cc1OC | 0.95%
61 | COc1cccc(OC)c1C(=O)N1CCN(Cc2ccccc2F)CC1 | 2.65%
62 | Cc1ccc(C=O)c([B-](F)(F)F)c1 | -0.38%
63 | COc1ccc(C(=O)OCC(=O)NCC2CCCO2)cc1[N+](=O)[O-] (configuration not stated) | 4.91% (active)
64 | COc1cccc(CSc2nc3nc(C)cc(C)n3n2)c1 | 1.86%
65 | CCc1cc(-c2nnn(CCC3COCCO3)c2CC)ccc1-c1cn(Cc2ccc3ccccc3c2)nn1 (configuration not stated) | -3.79%
66 | O=C(NCCCn1ccnc1)c1cc(Br)c(Br)s1 | 2.56%
67 | Cc1cc(C)n(-c2nc(O)cc(=O)[nH]2)n1 | 4.76% (active)
68 | N#CCCN1CCN(S(=O)(=O)c2ccc(S(=O)(=O)NC3CC3)cc2)CC1 | -1.02%
69 | COC(=O)c1sc(SC)c(S(=O)(=O)C(C)C)c1N/N=C(\C#N)S(=O)(=O)c1ccccn1 | 4.53% (active)

Row | SMILES | inhibition
70 | COc1cccc(OCC(=O)NNC(=O)c2cnccn2)c1 | 5.68% (active)
71 | COc1ccccc1OCC(=O)O/N=C(\N)c1ccccn1 | 2.91%
72 | CC(C)C(=O)N1c2ccccc2NC2=C(C(=O)CCC2)C1c1ccc(N(C)C)cc1 (configuration not stated) | 4.33% (active)
73 | C[C@@H]1CN([C@@H](C)CO)C(=O)CCCn2cc(nn2)CO[C@H]1CN(C)S(=O)(=O)c1ccc(-n2cccn2)cc1 | 1.04%
74 | Cc1cn([C@H]2C[C@H](O)[C@@H](CNC(=O)[C@H](N)Cc3cccnc3)O2)c(=O)[nH]c1=O | 0.07%
75 | N#C/C=C1\Sc2ccccc2C(=O)N1CC(=O)N1CCN(S(=O)(=O)c2ccccc2)CC1 | 4.84% (active)
76 | COc1ccc(/C=C2/CCCc3ccccc3C2=O)cc1 | -1.11%
77 | Cc1cccc(Oc2c([N+](=O)[O-])c(=O)n(C)c3ccccc23)c1 | 5.15% (active)
78 | CCOC(=O)C1C(c2ccc(OC)c(OC)c2)c2c([nH][nH]c2=O)CC1(C)O (configuration not stated) | 0.5%
79 | Cc1c(NC(=O)CSCc2ccccc2)cccc1C(=O)O | 0.3%
80 | Cc1cc(OCc2cc(C(=O)NCc3cc(C(C)C)no3)no2)cc(C)c1Cl | 7.06% (active)
81 | CNC(=S)N1N=C(c2ccccc2)CC1c1ccc(Br)cc1 (configuration not stated) | 1.07%
82 | CC(=O)Nc1ccccc1NC(=O)c1cc(C)cc(C)c1 | 0.39%
83 | CC1C(=O)N(Cc2cn(Cc3ccco3)nn2)CCS(=O)(=O)N1Cc1ccc(-c2cccc(CO)c2)cc1 (configuration not stated) | 0.37%
84 | O[C@H]1C[C@H](c2ccc(Cl)cc2)N(Cc2cccs2)C[C@@H]1n1cc(C2CC2)nn1 | 0.67%
85 | COCC1CCCCN1C(=O)c1cc(COc2ccc(C)c(C)c2)on1 (configuration not stated) | 2.51%
86 | Nc1cc(C(=O)N2CCN(c3ccccc3Cl)CC2)ccc1N1CC2CC(C1)c1cccc(=O)n1C2 (configuration not stated) | 2.59%
87 | Cc1ccc(S(=O)(=O)NCCSc2ccccc2)cc1[N+](=O)[O-] | -0.31%
88 | CN(c1ccccc1)S(=O)(=O)c1ccc(C(=O)NCc2cccnc2)cc1 | -0.1%
89 | O=C(Nc1ccc2ccccc2c1)/C(=C\c1ccc2c(c1)OCO2)NC(=O)c1ccco1 | -1.35%
90 | Cc1ccc(/C=N/NC(=S)NC2CCCCC2)o1 | 4.44% (active)
91 | Cc1ccc(S(=O)(=O)N2CCOCC2)cc1NC(=O)c1ccncc1 | 0.21%
92 | C=CCOc1ccccc1CNn1c(C)n[nH]c1=S | 0.12%
